The target of the first experiment is ZNF599. The experiment is described as follows: pooled miR-30 sensor sort-seq; sequence = guide strand. The note with it: shRNA.
Turning to TTAGCTTTTCCTCATCTCTAGC, the sensor-assay potency score (higher = more potent) is -0.541.
Sequence TAAATGCATGTTAACCACCAGG showed a sensor-assay potency score (higher = more potent) of -1.03.
Regarding TATGGGTCCTCTTATGTCGGAT, the sensor-assay potency score (higher = more potent) was -0.578.
Still for that read-out and setting: for TTCCACATTCTCTACAAACATA the value was -1.71.
For the sequence TTGCACATTCTTTGCACTCCAA, the sensor-assay potency score (higher = more potent) is -0.563.
For the sequence AATCTCTTGAGGATCTCTGTGC, the sensor-assay potency score (higher = more potent) was -0.218.
TGAATCTTTAATATAATTCTTT yielded a sensor-assay potency score (higher = more potent) of -0.316.
In turn, TTGAGAGTCACACTCATGGAGA came in with a sensor-assay potency score (higher = more potent) of -0.714.
TTATTTTAAAATATGCTTGAGA showed a sensor-assay potency score (higher = more potent) of -0.0715.
With TTGTGGAGTGACTCGTTCCTGT, the sensor-assay potency score (higher = more potent) was -0.347.
TTCTCTACAAACATAGGGCTTC came in with a sensor-assay potency score (higher = more potent) of 0.194.

Another experiment addresses ZNF609. The description is as above. The conditions noted are these: shRNA.
TTTGTGAGACAGATGCACCGTT came in with a sensor-assay potency score (higher = more potent) of 0.735.
The same measure, in the same setting: for TTGCAGTCACTACTTGTGCTTT the value was -0.589; for TATCGTGGGAGACTTGCTCTTG, -0.437.
With TTGACTTTCTTTAGCAGGCGAC, the sensor-assay potency score (higher = more potent) is -0.497.
On to TTGACATCCTCAGAAGTGCTGC, for which the sensor-assay potency score (higher = more potent) worked out at 0.188.
The sequence TATTGGATCCATCTCTGCCTGT had a sensor-assay potency score (higher = more potent) of -0.575.
With TTTCTGTCCAGAACAGTGGGTT, the sensor-assay potency score (higher = more potent) turned out to be 0.109.
In turn, TGAAACTGTAGATCTTGTCGGC had a sensor-assay potency score (higher = more potent) of 0.618.
In turn, TCTTTTTCCATACACTTCCTTT came in with a sensor-assay potency score (higher = more potent) of -0.591.
In turn, TGATTTGACACTGTCTACCTTG had a sensor-assay potency score (higher = more potent) of 0.639.
As to TAAACATATGTCCACATCCGGG, the sensor-assay potency score (higher = more potent) is -1.36.
TTGGAGAATAGTAACTCTCAAA: the sensor-assay potency score (higher = more potent) is -1.39.

The target in a further experiment is ZNF630. Described as above. The conditions noted are these: shRNA.
On to TTGCTTATGACTGAGAACTTTT, for which the sensor-assay potency score (higher = more potent) was -0.853.
As for TAATTAGATGTGACTTCTGGGA, the sensor-assay potency score (higher = more potent) was -0.376.
Same read-out and setting: for TAGAATGAGATGTGACTTCAGG the value was -0.186; for TTCTTTCTTGCATAGCTCCTGT, 0.0285; for TATAATTAGATGTGACTTCTGG, 0.548.
Turning to TTCCATACTTAGTACATTCATA, the sensor-assay potency score (higher = more potent) is -0.904.
The same measure, in the same setting: for TTGGACACTCAAAACACTCATA the value was -0.509.
Take TAAGTCTGAATTAGACTTCAAG: the sensor-assay potency score (higher = more potent) is -0.977.
Consider TTATAATTTAGTAAGTCTGAAT, for which the sensor-assay potency score (higher = more potent) is -1.16.
For ACACATACTACAAACATTGGGT, the sensor-assay potency score (higher = more potent) is -0.0412.
Sequence TTTCACATTGACTATCTCCATA came in with a sensor-assay potency score (higher = more potent) of -0.895.
The sequence ATACTTAGTACATTCATAGGGT displayed a sensor-assay potency score (higher = more potent) of 0.067.

Another experiment has as its target ZNF653. Described as above. The note with it: shRNA.
In turn, TAGCAAGCACAGGTCCTCCTTC returned a sensor-assay potency score (higher = more potent) of -0.219.
Regarding ATGATGGCTGACATGTCGCTGC, the sensor-assay potency score (higher = more potent) is -0.928.
Sequence TTCTTCCTCTTGAAGGACTTGC showed a sensor-assay potency score (higher = more potent) of -0.65.

The values are drawn from the OligoGym collection.
Note: reference of the scale not given here.
